# Laboratory results taken from PubChem BioAssay (NCATS).
# Records with an inconclusive call do not appear. Active and inactive are the calls of the source. Unless noted, calls follow the shape of the dose curve; as a rule, active = well fitted curve in the direction sought with a large enough effect; inconclusive = small, poorly fitted or top-dose-only effect, or another doubt; inactive = no such curve, though single readings can be large; an effect the other way counts as inactive or inconclusive.
# Experiments:
# [1] = target: Lysosomal acid glucosylceramidase (Homo sapiens) (UniProt P04062); assay: Glucocerebrosidase-p2 (AID 348; in the data active = potency below about 10 µM; also: potency is read from the fitted curve at half-maximal effect); conditions: purified GBA, blue fluorogenic substrate, 40 min
# Outline: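 Compounds titrated from 0.6 nM upwards against 0.2 nM enzyme in pH 5.9 citric acid/KH2PO4, taurocholate, tween-20; blue fluorogenic substrate 80 uM, 40 min room temperature, stopped and read Ex 365/Em 440 for AC50.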
# [2] = AP1 Signaling Pathway (AID 357; active = well fitted curve in either direction with a large enough effect, not every such curve was filed as active;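 also: ME-180 reporter cells stimulated with EGF at its EC50 level; % is scaled to controls: 0 for no effect and ±100 for the full control effect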); conditions: ME-180 AP-1-bla reporter, EGF-induced, beta-lactamase ratio, 5 h; at 7.69 µM (top of the series) unless noted
# Outline: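 In this screen, ME-180 cells in Opti-MEM with 0.5% dialyzed FBS received EC50 EGF and compound titrations for 5 h. AP-1 reporter beta-lactamase was detected via CCF4 ratio, giving AC50 for positive and negative modulators.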
# [3] = target: Cytochrome P450 1A2 (Homo sapiens) (UniProt P05177); assay: p450-cyp1a2 (AID 410; calls by dose curve; also: potency is read from the fitted curve at half-maximal effect); conditions: recombinant CYP1A2, luciferin-ME demethylation, luminescence; series mostly up to 57 µM
# Chain of Cytochrome P450 1A2 (Homo sapiens) (P05177 whole entry, looked up): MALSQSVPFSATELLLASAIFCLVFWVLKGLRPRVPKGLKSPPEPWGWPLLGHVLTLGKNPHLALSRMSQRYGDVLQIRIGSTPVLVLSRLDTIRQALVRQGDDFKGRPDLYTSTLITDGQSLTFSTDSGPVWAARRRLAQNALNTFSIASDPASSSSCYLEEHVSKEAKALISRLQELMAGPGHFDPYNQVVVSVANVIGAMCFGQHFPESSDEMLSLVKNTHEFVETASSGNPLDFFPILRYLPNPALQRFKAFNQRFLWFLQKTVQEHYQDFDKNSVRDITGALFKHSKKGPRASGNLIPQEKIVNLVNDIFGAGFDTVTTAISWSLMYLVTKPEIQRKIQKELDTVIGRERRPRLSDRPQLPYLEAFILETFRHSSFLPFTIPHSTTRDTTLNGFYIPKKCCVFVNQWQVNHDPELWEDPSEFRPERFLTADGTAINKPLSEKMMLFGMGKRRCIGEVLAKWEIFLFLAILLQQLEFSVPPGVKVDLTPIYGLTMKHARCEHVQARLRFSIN
# Outline: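 20nM CYP1A2 with 100uM Luciferin-ME (at Km) in 100mM KPO4; compound preincubated 10 min, NADPH regeneration added, 60 min at room temperature. Luciferin quantified by luminescence after detection reagent; normalized to 57 uM furafylline.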
# [4] = NFAT Signaling Pathway (AID 444; active = well fitted curve in either direction with a large enough effect, not every such curve was filed as active;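 also: carbachol stimulus at about its EC50 of 1 µM final; % is scaled to controls: 0 for no effect and ±100 for the full control effect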); conditions: Jurkat NFAT-bla M1, carbachol, beta-lactamase ratio, 5 h; at 7.69 µM (top of the series) unless noted
# Outline: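 Jurkat cells carrying an NFAT-driven β-lactamase reporter and co-transfected muscarinic M1 receptor were treated with compound plus carbachol (1 uM final, an EC50 level) for 5 h at 37 °C. CCF4 loading followed for 1 h at RT; 460/530 nm ratio gave %activity.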
# [5] = Stat Signaling Pathway (AID 446; active = well fitted curve in either direction with a large enough effect, not every such curve was filed as active;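 also: ME-180 cervical cancer cells given 40 pM IL-6 alongside compound; SIE-controlled beta-lactamase reporter measured as 460/530 nm FRET emission ratio; % is scaled to controls: 0 for no effect and ±100 for the full control effect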); conditions: ME-180 SIE beta-lactamase reporter, IL-6 stimulated, 5 h; at 7.69 µM (top of the series) unless noted
# Outline: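 Screening format detects activators and inhibitors alike: ME-180 SIE-bla cells stimulated at 40 pM IL-6 for 5 hrs with compound, then dual-emission beta-lactamase read at 405 nm excitation.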
# [6] = target: Glucocorticoid receptor (Homo sapiens) (UniProt P04150); assay: GR-GFP Redistribution (AID 450;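 active = compounds whose dose series gives a full or clear partial fitted curve of increased nuclear translocation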; also: potency is read from the fitted curve at half-maximal effect); conditions: U2OS GR-GFP nuclear translocation, laser cytometry, 2 h
# Chain of Glucocorticoid receptor (Homo sapiens) (P04150 whole entry, looked up, the tested form may be a part): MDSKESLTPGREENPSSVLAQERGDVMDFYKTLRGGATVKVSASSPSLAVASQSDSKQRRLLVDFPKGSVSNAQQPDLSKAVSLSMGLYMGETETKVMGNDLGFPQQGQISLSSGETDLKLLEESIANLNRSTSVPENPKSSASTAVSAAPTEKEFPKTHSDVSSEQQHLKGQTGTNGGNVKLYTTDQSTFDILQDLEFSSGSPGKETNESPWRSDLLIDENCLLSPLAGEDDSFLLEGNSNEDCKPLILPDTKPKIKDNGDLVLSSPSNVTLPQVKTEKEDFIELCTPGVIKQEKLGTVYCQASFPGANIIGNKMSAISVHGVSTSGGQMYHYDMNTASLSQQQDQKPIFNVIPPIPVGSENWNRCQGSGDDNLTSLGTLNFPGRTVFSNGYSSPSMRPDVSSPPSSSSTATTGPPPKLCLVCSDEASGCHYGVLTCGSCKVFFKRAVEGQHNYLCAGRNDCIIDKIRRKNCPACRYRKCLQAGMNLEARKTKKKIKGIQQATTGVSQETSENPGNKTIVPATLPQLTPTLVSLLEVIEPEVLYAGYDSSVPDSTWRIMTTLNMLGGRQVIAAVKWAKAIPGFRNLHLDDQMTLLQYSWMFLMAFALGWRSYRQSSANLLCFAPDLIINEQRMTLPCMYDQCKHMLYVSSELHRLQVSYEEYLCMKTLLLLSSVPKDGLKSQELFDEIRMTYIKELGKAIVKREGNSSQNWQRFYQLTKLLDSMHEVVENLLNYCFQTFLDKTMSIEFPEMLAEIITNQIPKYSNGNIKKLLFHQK
# [7] = target: Glucocorticoid receptor (Homo sapiens) (UniProt P04150); assay: GR-EFC Redistribution (AID 451; calls by dose curve; also: potency is read from the fitted curve at half-maximal effect); conditions: CHO-K1 GR-EFC translocation, beta-gal luminescence, 2 h
# Outline: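 CHO-K1 cells stably expressing nuclear-localized β-gal enzyme acceptor and GR fused C-terminally to the enzyme donor fragment; ligand-driven nuclear translocation restores β-gal by complementation. Compounds titrated up to 46 uM final, 2 h at 37 °C; luminescence read.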
# [8] = target: Mitogen-activated protein kinase 10 (Mus musculus) (UniProt Q61831); assay: JNK3 AlphaScreen Assay (AID 530; active = well fitted curve in either direction with a large enough effect, not every such curve was filed as active;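 also: kinase came from lysate of stimulated human HepG2 cells; signal reports phosphorylation of biotinylated GST-cJun 1-79 at Ser73 with 10 µM ATP; % is scaled to controls: 0 for no effect and ±100 for the full control effect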); conditions: JNK3 lysate, c-Jun phosphorylation; series mostly up to 57.1 µM
# Outline: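 Inhibitors reduce antibody binding to phosphorylated biotin-cJun, lowering AlphaScreen luminescence. Lysates from HepG2 cells pre-activated by IL-1beta plus TNF-alpha supplied JNK3; compounds were titrated.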
# [9] = target: 3',5'-cyclic-AMP phosphodiesterase 4B (Homo sapiens) (UniProt Q07343); assay: qHTS Assay for Inhibitors of PDE-IV (AID 607; active = well fitted activation curve with a large enough effect in the main read-out, with a control signal flat, not every such curve was filed as active; also: % of control where 0% means no effect); conditions: HEK293 ACTOne CNG channel cells, membrane potential fluorescence; series mostly up to 22.9 µM
# Chain of 3',5'-cyclic-AMP phosphodiesterase 4B (Homo sapiens) (Q07343 whole entry, looked up): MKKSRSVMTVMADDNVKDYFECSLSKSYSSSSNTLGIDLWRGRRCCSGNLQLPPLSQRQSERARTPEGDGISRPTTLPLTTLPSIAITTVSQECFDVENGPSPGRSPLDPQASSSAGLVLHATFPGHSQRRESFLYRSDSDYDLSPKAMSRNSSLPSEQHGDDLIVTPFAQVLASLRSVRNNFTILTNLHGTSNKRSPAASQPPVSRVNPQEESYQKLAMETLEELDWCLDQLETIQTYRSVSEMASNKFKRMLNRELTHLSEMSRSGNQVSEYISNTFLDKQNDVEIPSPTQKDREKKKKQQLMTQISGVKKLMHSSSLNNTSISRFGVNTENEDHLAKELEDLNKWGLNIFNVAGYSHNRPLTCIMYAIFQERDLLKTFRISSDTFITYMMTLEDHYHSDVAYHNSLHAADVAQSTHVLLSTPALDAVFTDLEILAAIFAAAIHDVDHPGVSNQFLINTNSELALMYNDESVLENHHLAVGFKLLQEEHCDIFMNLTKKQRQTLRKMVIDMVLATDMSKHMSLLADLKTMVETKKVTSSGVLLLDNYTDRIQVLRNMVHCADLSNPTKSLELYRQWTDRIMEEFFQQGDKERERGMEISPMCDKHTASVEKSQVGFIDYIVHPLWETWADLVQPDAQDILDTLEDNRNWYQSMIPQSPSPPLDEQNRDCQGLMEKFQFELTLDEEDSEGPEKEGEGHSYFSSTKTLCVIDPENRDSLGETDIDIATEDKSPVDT
# Outline: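 The readout is membrane depolarisation from a cAMP-sensing CNG channel, detected with a potential dye at ex 535/em 590. Cells were HEK293-derived (endogenous PDE-IV) at 1000 cells/well, titrated up to 22.9 uM final.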
# [10] = target: Cytochrome P450 3A4 (Homo sapiens) (UniProt P08684); assay: qHTS Assay for Activators of Cytochrome P450 3A4 (AID 885); conditions: recombinant CYP3A4, Luciferin-PPXE luminescence, 60 min; series mostly up to 57.1 µM; also: nearly all actives have a fitted effect of over 65% in size
# Chain of Cytochrome P450 3A4 (Homo sapiens) (P08684 whole entry, looked up): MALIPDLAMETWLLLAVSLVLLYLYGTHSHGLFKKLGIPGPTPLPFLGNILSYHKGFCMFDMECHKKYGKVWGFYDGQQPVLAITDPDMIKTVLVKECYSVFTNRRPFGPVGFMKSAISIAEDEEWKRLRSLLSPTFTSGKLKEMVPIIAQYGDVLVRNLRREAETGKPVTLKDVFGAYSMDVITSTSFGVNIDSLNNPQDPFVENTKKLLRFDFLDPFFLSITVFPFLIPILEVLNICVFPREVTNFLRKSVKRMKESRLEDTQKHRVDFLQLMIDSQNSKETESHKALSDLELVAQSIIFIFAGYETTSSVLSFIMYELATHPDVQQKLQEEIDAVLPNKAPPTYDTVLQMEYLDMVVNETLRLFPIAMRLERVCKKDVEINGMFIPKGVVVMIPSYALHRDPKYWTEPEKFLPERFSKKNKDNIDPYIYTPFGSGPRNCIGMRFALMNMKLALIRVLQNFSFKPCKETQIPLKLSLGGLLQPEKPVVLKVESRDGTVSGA
# Outline: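 Steps: enzyme/substrate mix dispensed; compound added, 10 min RT; NADPH regeneration solution added, 60 min RT; luciferin detection buffer stops reaction; 20 min later luminescence measured.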
# [11] = qHTS Assay for Lipid Storage Modulators (AID 1519; calls by dose curve); conditions: Drosophila S3 cells, BODIPY lipid droplet/cell ratio, laser cytometry, cells loaded with oleic acid; for activity change, negative = inhibition: at 57.5 µM (top of the series)
# Outline: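 Cells seeded at 5,000 per well were treated with compounds over a concentration series and loaded with oleic acid (400 uM, as added). Lipid droplet fluorescence (488 nm excitation, 500-530 nm channel) was read by laser-scanning cytometry and normalized to 20 uM Triacsin C.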
# [12] = target: Dual specificity protein kinase CLK4 (Homo sapiens) (UniProt Q9HAZ1); assay: qHTS Assay for Inhibitors of CDC-like Kinase 4 (Kinase-Glo Assay) (AID 1770); conditions: recombinant Clk4, Kinase-Glo ATP depletion luminescence; series mostly up to 66.7 µM; also: % is scaled to controls: 0 for no effect and ±100 for the full control effect; nearly all actives have a fitted effect of over 65% in size
# Chain of Dual specificity protein kinase CLK4 (Homo sapiens) (Q9HAZ1 whole entry, looked up): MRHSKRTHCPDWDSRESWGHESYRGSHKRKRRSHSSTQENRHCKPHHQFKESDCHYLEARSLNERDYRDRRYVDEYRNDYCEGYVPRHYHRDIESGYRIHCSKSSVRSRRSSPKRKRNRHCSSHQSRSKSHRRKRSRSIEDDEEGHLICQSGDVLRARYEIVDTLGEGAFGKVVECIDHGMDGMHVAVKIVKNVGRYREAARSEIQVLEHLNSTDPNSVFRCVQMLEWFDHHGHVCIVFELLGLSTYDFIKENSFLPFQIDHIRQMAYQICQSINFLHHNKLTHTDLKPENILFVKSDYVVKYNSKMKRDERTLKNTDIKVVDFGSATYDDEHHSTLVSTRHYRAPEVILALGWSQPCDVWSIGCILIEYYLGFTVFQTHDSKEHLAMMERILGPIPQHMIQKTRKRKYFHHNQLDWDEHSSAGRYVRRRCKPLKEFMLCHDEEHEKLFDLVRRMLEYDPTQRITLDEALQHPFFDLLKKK
# Outline: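 25 nM Clk4 with 100 uM RS repeat peptide and 1 uM ATP (final) in Tris pH7.5, 10 mM MgCl2, 4.5 h at room temperature. Remaining ATP measured by Kinase-Glo luciferase luminescence.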
# [13] = target: Dual specificity protein kinase CLK4 (Homo sapiens) (UniProt Q9HAZ1); assay: qHTS Assay for Inhibitors of CDC-like Kinase 4 (ADP-Glo Assay) (AID 1771); conditions: recombinant CLK4, ADP-Glo luminescence; series mostly up to 80 µM; also: % is scaled to controls: 0 for no effect and ±100 for the full control effect; nearly all actives have a fitted effect of over 70% in size
# Outline: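 25 nM Clk4 with 100 uM RS repeat peptide and 1 uM ATP (final) in buffer with 2 mM MgCl2, 0.5 mM EGTA, 2.5 mM DTT, 0.01% Triton X-100; 1 h at room temperature; ADP-Glo luminescence for ADP formed.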
# [14] = target: Dual specificity protein kinase CLK4 (Homo sapiens) (UniProt Q9HAZ1); assay: qHTS Assay for Inhibitors of CDC-like Kinase 4 (ADP-FP Assay) (AID 1795); conditions: Transcreener ADP fluorescence polarization; series mostly up to 50 µM;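 also: recombinant human CLK4 phosphorylating RS repeat peptide at 1 µM ATP; % is scaled to controls: 0 for no effect and ±100 for the full control effect; nearly all actives have a fitted effect of over 60% in size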
# Outline: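 Recombinant Clk4 (6.25 nM) phosphorylated 100 uM RS repeat peptide with 1 uM ATP in 25 mM Tris pH 7.5, 10 mM MgCl2, 0.5 mM EGTA, 2.5 mM DTT, 0.01% Triton X-100 for 1 h. ADP was detected by Transcreener ADP2 competitive fluorescence polarization after 30 min at room temperature.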
# [15] = target: Ubiquitin carboxyl-terminal hydrolase 1 (Homo sapiens) (UniProt O94782); assay: Inhibitors of USP1/UAF1: Pilot qHTS (AID 504865); conditions: purified USP1/UAF1, Ub-rhodamine cleavage fluorescence; series mostly up to 54.9 µM;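 also: rhodamine fluorescence freed from ubiquitin-rhodamine substrate followed over time; top concentration of the series differs between compounds; % is scaled to controls: 0 for no effect and ±100 for the full control effect; nearly all actives have a fitted effect of over 35% in size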
# Outline: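 USP1/UAF1 complex at 1 nM preincubated 15 min at room temperature with compound, then Ub-Rho substrate added at 150 nM final. Fluorescence (480/540 nm) read kinetically in 50 mM HEPES pH 7.8, 0.5 mM EDTA, 1 mM TCEP, 0.1 mg/ml BSA, 0.01% Tween-20.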
# [16] = Confirmation and Secondary Assay for Modulators of Hemoglobin Beta Chain Splicing at IVS2 705 locus (AID 930); conditions: HeLa EGFP-705 splicing reporter, GFP fluorescence, 48 h; series mostly up to 38.3 µM;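 also: HeLa cells stably expressing the EGFP-705 splicing reporter; GFP fluorescence per well restored by corrected splicing of the IVS2-705 intron in EGFP; % of control where 0% means no effect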
# Outline: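 HeLa cells stably carrying EGFP interrupted by mutant beta-globin intron 2 (IVS2-705) treated 2 days at 37C with compound; 500 nM antisense PNA as control. Correct splicing read as total peak GFP intensity per well by laser-scanning cytometry.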
# [17] = target: Rap guanine nucleotide exchange factor 3 (Homo sapiens) (UniProt O95398); assay: Confirmatory qHTS for agonist of cAMP-regulated guanine nucleotide exchange factor 3 (EPAC1) (AID 1645881); conditions: EPAC1 Rap1B BODIPY-GDP exchange fluorescence; series mostly up to 154 µM;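 also: EPAC1 catalysed release of BODIPY-GDP from Rap1B seen as fluorescence loss; 100% = effect of cAMP agonist control; nearly all actives have a fitted effect of over 75% in size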
# Chain of Rap guanine nucleotide exchange factor 3 (Homo sapiens) (O95398 whole entry, looked up): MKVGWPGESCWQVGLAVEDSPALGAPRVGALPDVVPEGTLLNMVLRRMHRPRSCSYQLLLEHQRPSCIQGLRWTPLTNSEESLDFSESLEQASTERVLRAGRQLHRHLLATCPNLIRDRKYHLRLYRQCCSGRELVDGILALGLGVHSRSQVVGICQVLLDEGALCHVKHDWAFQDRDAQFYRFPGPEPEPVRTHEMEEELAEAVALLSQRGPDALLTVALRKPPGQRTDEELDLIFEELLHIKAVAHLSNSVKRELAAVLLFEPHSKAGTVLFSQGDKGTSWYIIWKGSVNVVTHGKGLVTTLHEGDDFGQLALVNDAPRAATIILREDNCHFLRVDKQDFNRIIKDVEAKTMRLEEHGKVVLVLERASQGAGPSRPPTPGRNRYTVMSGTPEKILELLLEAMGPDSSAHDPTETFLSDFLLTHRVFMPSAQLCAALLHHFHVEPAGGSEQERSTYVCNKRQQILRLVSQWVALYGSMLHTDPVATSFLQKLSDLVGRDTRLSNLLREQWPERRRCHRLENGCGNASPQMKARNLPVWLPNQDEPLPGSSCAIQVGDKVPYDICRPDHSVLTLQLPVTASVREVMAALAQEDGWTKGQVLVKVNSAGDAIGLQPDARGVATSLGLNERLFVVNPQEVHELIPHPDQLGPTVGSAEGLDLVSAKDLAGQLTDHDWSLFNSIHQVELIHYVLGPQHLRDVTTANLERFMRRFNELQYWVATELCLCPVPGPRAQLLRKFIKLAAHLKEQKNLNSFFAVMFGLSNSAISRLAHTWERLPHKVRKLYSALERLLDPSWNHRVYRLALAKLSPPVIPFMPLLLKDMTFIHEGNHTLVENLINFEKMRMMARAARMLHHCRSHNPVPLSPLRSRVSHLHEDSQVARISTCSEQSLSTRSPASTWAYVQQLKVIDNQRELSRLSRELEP
# [18] = target: Rap guanine nucleotide exchange factor 4 (Homo sapiens) (UniProt Q8WZA2); assay: Confirmatory qHTS for agonist of cAMP-regulated guanine nucleotide exchange factor 4 (EPAC2) (AID 1645884); conditions: EPAC2 GEF activity, Rap1B-BODIPY-GDP fluorescence; series mostly up to 154 µM;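 also: nucleotide exchange releases bodipy-GDP from Rap1 and this lowers its fluorescence; % is scaled to controls: 0 for no effect and ±100 for the full control effect; nearly all actives have a fitted effect of over 65% in size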
# Chain of Rap guanine nucleotide exchange factor 4 (Homo sapiens) (Q8WZA2 whole entry, looked up): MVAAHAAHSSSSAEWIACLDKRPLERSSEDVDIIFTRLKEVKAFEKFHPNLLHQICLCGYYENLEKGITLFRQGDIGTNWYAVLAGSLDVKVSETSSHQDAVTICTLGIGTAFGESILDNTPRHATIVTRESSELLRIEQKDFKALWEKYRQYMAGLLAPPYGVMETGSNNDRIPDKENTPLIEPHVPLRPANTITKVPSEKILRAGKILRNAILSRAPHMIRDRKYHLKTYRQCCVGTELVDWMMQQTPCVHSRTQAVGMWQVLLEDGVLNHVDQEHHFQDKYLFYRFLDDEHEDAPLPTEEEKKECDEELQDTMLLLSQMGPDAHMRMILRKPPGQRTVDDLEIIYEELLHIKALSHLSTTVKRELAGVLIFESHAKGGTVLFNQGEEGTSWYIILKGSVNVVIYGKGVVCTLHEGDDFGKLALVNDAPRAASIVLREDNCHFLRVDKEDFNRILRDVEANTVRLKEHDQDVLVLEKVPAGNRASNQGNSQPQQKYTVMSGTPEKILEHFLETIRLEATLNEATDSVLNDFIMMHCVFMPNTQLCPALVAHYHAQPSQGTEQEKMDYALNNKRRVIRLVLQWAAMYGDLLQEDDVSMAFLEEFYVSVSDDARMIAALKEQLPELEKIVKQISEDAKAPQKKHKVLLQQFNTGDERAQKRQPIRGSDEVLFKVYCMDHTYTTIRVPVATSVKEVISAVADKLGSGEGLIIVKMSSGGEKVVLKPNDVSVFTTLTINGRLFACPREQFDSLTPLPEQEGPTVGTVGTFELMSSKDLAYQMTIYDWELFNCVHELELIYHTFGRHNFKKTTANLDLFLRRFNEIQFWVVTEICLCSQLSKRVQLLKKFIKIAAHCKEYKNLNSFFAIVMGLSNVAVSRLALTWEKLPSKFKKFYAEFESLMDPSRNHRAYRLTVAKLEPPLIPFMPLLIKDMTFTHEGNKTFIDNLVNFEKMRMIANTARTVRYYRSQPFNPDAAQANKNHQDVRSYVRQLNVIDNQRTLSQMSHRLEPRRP
# [19] = target: Rap guanine nucleotide exchange factor 4 (Homo sapiens) (UniProt Q8WZA2); assay: Confirmatory qHTS for antagonist of cAMP-regulated guanine nucleotide exchange factor 4 (EPAC2) (AID 1645885); conditions: EPAC2 Rap1B-BODIPY-GDP exchange fluorescence, biochemical; series mostly up to 114 µM; also: potency is read from the fitted curve at half-maximal effect; nearly all actives have a fitted effect of over 25% in size
# [20] = target: Cytochrome P450 3A4 (Homo sapiens) (UniProt P08684); assay: qHTS Assay for Inhibitors and Substrates of Cytochrome P450 3A4 (AID 884); conditions: recombinant CYP3A4, Luciferin-PPXE luminescence; series mostly up to 57.1 µM; also: potency is read from the fitted curve at half-maximal effect; nearly all actives have a fitted effect of over 50% in size
# Outline: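 20 nM human CYP3A4 with 25 uM Luciferin-PPXE (at KM) in 200 mM KPO4, preincubated 10 min with compound; NADPH regeneration started a 60 min RT reaction. Luciferin detected by luminescence, normalized to 57 uM ketoconazole as full inhibition.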
# [21] = measured here: cell count channel max response
# [22] = measured here: lipid channel max response
smiles,measurement,setting,value
COc1ccccc1-c1nc(N(C)C)c2ccccc2n1,Potency,[1],> 11.4 µM (inactive)
same,"activity change, negative = inhibition",[2],19.2% (inactive)
same,Potency,[3],0.398 µM (active)
same,"activity change, negative = inhibition",[4],-18.6% (inactive)
same,"activity, negative = inhibition",[5],31.2% (inactive)
same,Potency,[6],> 46 µM (inactive)
same,Potency,[7],> 46 µM (inactive)
same,Potency,[8],inactive
same,Potency,[9],inactive
same,Potency,[10],inactive
same,"activity change, negative = inhibition",[11],-1.18% (inactive)
same,max response,[11]; [21],4.21%
same,max response,[11]; [22],-1.67%
same,Potency,[12],inactive
same,Potency,[13],inactive
same,Potency,[14],inactive
same,Potency,[15],inactive
CCC(=O)OC1CCC2C3CCc4cc(O)ccc4C3CC[C@]12C (some centres not stated),outcome,[16],inactive
same,"activity change, negative = inhibition",[11],3.26% (inactive)
same,max response,[11]; [21],9.46%
same,max response,[11]; [22],15.5%
same,Potency,[17],inactive
same,Potency,[18],inactive
same,Potency,[19],49.4 µM (active)
O=C1C=CC2=C3c4cc(O)c(O)cc4CC3(O)COC2=C1O (configuration not stated),Potency,[20],31.6 µM (active)
same,outcome,[16],inactive
same,"activity change, negative = inhibition",[11],6.15% (inactive)
same,max response,[11]; [21],11.8%
same,max response,[11]; [22],21%
same,Potency,[17],inactive
same,Potency,[18],inactive
CC#C[C@]1(O)CC[C@H]2C3CCC4=CC(=O)CCC4=C3[C@@H](c3ccc(N(C)C)cc3)C[C@@]21C (some centres not stated),"activity change, negative = inhibition",[11],0.852% (inactive)
same,max response,[11]; [21],-13.1%
same,max response,[11]; [22],-13.3%
CNC(=O)[C@H]1O[C@@H](n2cnc3c(N)ncnc32)[C@H](O)[C@H]1O,"activity change, negative = inhibition",[11],-1.94% (inactive)
same,max response,[11]; [21],-22.6%
same,max response,[11]; [22],-24.5%
